# Where “and” joins values, the source holds several entries; their conditions need not be identical. Equal entries are not always repeated. Records with an inconclusive call do not appear. Entries that show only a call come without a potency. A structure can be active in one record and inactive in another. Calls of active or inactive are those of the source. The call rests on the fitted dose curve; in most records, active means well fitted activation curve with a large enough effect in the repeat runs; inconclusive means weak or mixed curves; inactive means flat fitted curve, though single readings scatter.
# Test: A CellTox Green Cytotoxicity Assay to monitor cytotoxicity in HepG2 cells - 0 hour (AID 1224882); further: nearly all actives have a fitted effect of over 35% in size
# Conditions: CellTox Green fluorescence; series mostly up to 76.8 µM
# How it was run: (§1)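 Continuous culture of HepG2 cells with a membrane-impermeant DNA dye; rising fluorescence marks dead cells. Compound exposure lasted up to 40 h at 37 C, with reads every 8 h from 0 h.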
# Potency means the concentration at half of the fitted maximal effect.
row,Compound,Potency
1,N#Cc1nn(-c2c(Cl)cc(C(F)(F)F)cc2Cl)c(N)c1S(=O)C(F)(F)F (configuration not stated),inactive
2,O=S(=O)(O)C(F)(F)C(F)(F)C(F)(F)C(F)(F)C(F)(F)C(F)(F)C(F)(F)C(F)(F)F,inactive
3,CCCCOCC1CO1 (configuration not stated),inactive and 38.9 µM (active)
4,ClCC(Cl)CCl,inactive
5,O=C1Nc2ccc(Cl)cc2C(c2ccccc2)=NC1O (configuration not stated),inactive
6,ClC(Cl)(Cl)Br,inactive
7,CC1=C(C(=O)Nc2ccccc2)SCCO1,inactive
8,Clc1ccccc1-c1nnc(-c2ccccc2Cl)nn1,inactive
9,CC1CC(=O)O1 (configuration not stated),inactive
10,CCOP(=O)(OCC)OCC,inactive

# Test: A CellTox Green Cytotoxicity Assay to monitor cytotoxicity in HepG2 cells - 32 hour (AID 1224883); further: nearly all actives have a fitted effect of over 50% in size
# Conditions: CellTox Green fluorescence; series mostly up to 76.8 µM
# How it was run: as §1
row,Compound,Potency
1,N#CCCCCC#N,inactive
2,COP(=S)(OC)Oc1ccc(S(=O)(=O)N(C)C)cc1,inactive
3,N#Cc1c(Cl)c(Cl)c(Cl)c(C#N)c1Cl,21.5 µM (active) and 3.47 µM (active)
4,C[C@]12CC[C@H]3[C@@H](CCC4=CC(=O)CC[C@@H]43)[C@@H]1CC[C@@H]2O,inactive
5,COc1ccc(CO)cc1,inactive
6,CCC(=O)Nc1ccc(Cl)c(Cl)c1,inactive
7,NN=C(N)N,inactive
8,OC(c1ccc(Cl)cc1)(c1cncnc1)c1ccccc1Cl (configuration not stated),17.7 µM (active) and inactive
9,Cl,inactive
10,CC(C)(c1ccccc1)c1ccc(O)c(C(C)(C)c2ccccc2)c1,48.5 µM (active) and 43.6 µM (active)
11,CC(C)(c1ccccc1)c1ccc(O)cc1,48.6 µM (active) and 24.5 µM (active)
12,COP(=O)(NC(C)=O)SC (configuration not stated),inactive
